S aureus helic – S. aureus DNA helicase inhibition; purified S. aureus helicase, fluorescence unwinding assay; inhibition, % (test concentration not listed); 120,000 tested, 0.05% active; AID 485395; in the data active means inhibition above about 25%, passing the limit was not always enough;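 further: 0% = mean of negative control wells and 100% = mean of positive control wells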
Sa growth inh – inhibitors of Staphylococcus aureus growth at 42 °C | S. aureus RN4220 growth, OD600, 20 h; stronger effect = lower value | relative growth, % (concentration not given with the values) | 170,000 tested, 0.53% active;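 active means relative growth at most 50% at the other temperature and 20+ points below 30 °C, or under 10% at both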
The depositor's hits bear a star. In the library only some 0.52% were active in any assay of this set; here they are far more common.

`CCCN(CCC)C(=O)Cn1nnc2sc3c(c2c1=O)CCCC3` gave S aureus helic 19 and Sa growth inh 68.
Screening CCn1cc(C(=O)NCCc2ccc(OC)c(OC)c2)c(=O)c2cc(S(=O)(=O)N(C)C)ccc21 returned S aureus helic 4 and Sa growth inh 102.
O=c1cc(C(F)(F)F)[nH]c2ccc(Br)cc12 was read as Sa growth inh 26.
Screening O=S(=O)(c1ccc2ccccc2c1)N1CCN(Cn2[nH]c(-c3cccs3)nc2=S)CC1 returned S aureus helic 21 and Sa growth inh 42.
Screening COc1ccc(S(N)(=O)=O)cc1C(=O)NCC1CCCO1 (configuration not stated) returned S aureus helic -12 and Sa growth inh 89.
Screening O=C1C=CC(=O)N1CCc1ccccc1 returned S aureus helic 17 and Sa growth inh 19.
CCOc1ccc(CCNC(=O)Cn2sc3nc(C)cc(C)c3c2=O)cc1 was read as S aureus helic 24 and Sa growth inh 6.2*.
For CCOC(=O)c1nccn1CC(=O)N(C)c1ccccc1 the results were S aureus helic 4 and Sa growth inh 86.
Screening COC(=O)c1cn(-c2ccccc2)nc1-c1cccs1 returned S aureus helic -5 and Sa growth inh 18*.
For O=C1C=CC(=O)N1CC1CCCO1 (configuration not stated) the results were S aureus helic -3 and Sa growth inh 103.
Screening O=C(COC(=O)C1(CC(=O)N2CCOCC2)CCCC1)Nc1c(F)cccc1F returned S aureus helic 16 and Sa growth inh 95.
`NC(=O)N/N=C/c1ccc(-c2ccc(SC(F)F)cc2)o1` gave S aureus helic -4 and Sa growth inh 101.
c1ccc(-c2ccc(C(c3ccccc3)n3ccnc3)cc2)cc1 (configuration not stated) was read as Sa growth inh 1.6*.
Screening Cc1ccc(C)c(C(=O)OCC(=O)NC2CC2)c1 returned S aureus helic -8 and Sa growth inh 84.
C=CCN(CC=C)Cn1nc(Nc2ccccc2F)sc1=S was read as S aureus helic -11 and Sa growth inh 71.
Cc1cc(F)ccc1S(=O)(=O)Nc1ccccc1C(=O)Nc1cccnc1 was read as S aureus helic -2 and Sa growth inh 87.
`FC(F)(F)c1cccc(-c2noc(-c3ccccn3)n2)c1` gave S aureus helic 6 and Sa growth inh 106.
`O=C(NN1CC(=O)N(C(c2ccccc2)c2ccccc2)C1=O)c1ccncc1` gave S aureus helic -3 and Sa growth inh 113.
For O=C1C(Sc2ncn[nH]2)=C/C(=N/S(=O)(=O)c2ccc(F)cc2)c2ccccc21 the results were S aureus helic -15 and Sa growth inh 1.1*.
`O=C(NCCC(=O)N1CCOCC1)c1ccc(Cl)cc1` gave S aureus helic -10 and Sa growth inh 83.
Screening C=CCSc1nc2ccccc2n1Cc1cc(C(=O)OC)c(C)o1 returned S aureus helic -14 and Sa growth inh 102.
O=C(CCCCn1c(=O)[nH]c2ccsc2c1=O)N1CCN(Cc2ccc3c(c2)OCO3)CC1 was read as S aureus helic -13 and Sa growth inh 93.
`C/C=C\C1=C(C(=O)O)N2C(=O)C(NC(=O)C(N)c3ccc(O)cc3)C2SC1` (configuration not stated) gave Sa growth inh 1.2*.
`CCN(CC)S(=O)(=O)c1cc(C(=O)Oc2ccc3c(c2)OCO3)ccc1C` gave S aureus helic 13 and Sa growth inh 44*.
O=C(O)CCC(=O)OC[C@@H](NC(=O)C(Cl)Cl)[C@H](O)c1ccc([N+](=O)[O-])cc1 was read as Sa growth inh 83.
Screening CCOC(=O)c1ccc(Nc2ncnc3[nH]ncc23)cc1 returned S aureus helic 8 and Sa growth inh 116.
`O=c1c(=NNc2nn[nH]n2)c(=O)c2ccccc12` gave S aureus helic 11 and Sa growth inh 1.4*.
For Cc1cccc(C)c1-n1nnnc1S(=O)(=O)Cc1ccccc1Cl the results were S aureus helic -3 and Sa growth inh 96.
For Cc1ccc(OCCCn2ccnc2)cc1 the results were S aureus helic 10 and Sa growth inh 102.
For CCn1c2ccccc2c2cc(N=C=S)ccc21 the results were S aureus helic 4 and Sa growth inh 128.
For CCn1c(SCc2cc(=O)oc3cc(O)ccc23)nc2ccccc21 the results were S aureus helic -1 and Sa growth inh 93.
`NC(=S)N1CCCC1` gave S aureus helic 70 and Sa growth inh 94.
Screening Cc1ccc(NC(=O)c2sc(=S)n3c2[nH]c(=O)c2ccccc23)c(C)c1 returned Sa growth inh 4.6*.
Screening Cc1nccc(-c2cccc(N/N=C(\C#N)S(=O)(=O)c3ccccn3)c2)n1 returned S aureus helic 0 and Sa growth inh 95.
For CCCCC(=O)Nc1nnc(-c2ccc(Cl)s2)o1 the results were S aureus helic 5 and Sa growth inh 8.8*.
For Cn1ccnc1SC(=O)N1c2ccccc2Sc2ccccc21 the results were S aureus helic 2 and Sa growth inh 118.
Screening CC(C)Sc1ncc(Cl)c(C(=O)Nc2nnc(C(C)C)s2)n1 returned Sa growth inh 97.
Screening Cc1ccc(S(=O)(=O)C(=O)Nc2cccc3nsnc23)cc1 returned S aureus helic -4 and Sa growth inh 124.
`COc1ccc(-c2cc(=NCCc3ccccc3)c3cc(C)ccc3o2)cc1` gave S aureus helic 46* and Sa growth inh 14.
`O=C(Nc1ccc(Cl)cc1)Nc1csc(N2CCCCC2)n1` gave S aureus helic -4 and Sa growth inh 96.
For O=C(N/N=C/c1ccccc1)c1cc(-c2ccccc2)n[nH]1 the results were S aureus helic 16 and Sa growth inh 94.
For CC1=C(C(=O)O)N2C(=O)[C@@H](NC(=O)[C@H](N)c3ccccc3)[C@H]2SC1 the results were Sa growth inh 92.
Screening Cc1cc(C(C)(C)CC(C)(C)C)ccc1OCCOCC[N+](C)(C)Cc1ccccc1 returned Sa growth inh 0.9*.
Fc1ccc(Nc2nc(-c3ccncc3)nc3ccccc23)cc1 was read as S aureus helic 8 and Sa growth inh 107.
Screening COc1ccc(-c2cc(C(F)(F)F)nc(S(C)(=O)=O)n2)cc1 returned Sa growth inh 28*.
`O=S(=O)(c1ccc(NC2CCN(Cc3ccccc3)CC2)nc1)N1CCCCC1` gave S aureus helic 38* and Sa growth inh 94.
Screening COc1ccc(-c2n[nH]c(=S)o2)cc1OC returned S aureus helic -15 and Sa growth inh 93.
O=C(Nc1ccccc1)Nc1ccc2snnc2c1 was read as S aureus helic 13 and Sa growth inh 14.
For CCOC(=O)c1c(C)[nH]c(C)c1S(=O)(=O)NC(C)CC (configuration not stated) the results were S aureus helic 15 and Sa growth inh 99.
Screening On1ccccc1=S returned S aureus helic 11 and Sa growth inh 0.4*.
C=CCn1c(SCc2nc3ccccc3c(=O)[nH]2)nnc1-c1cccc(OC)c1 was read as S aureus helic -4 and Sa growth inh 97.
`O=c1cc(-c2ccccc2)[nH]n1-c1nc2ccccc2[nH]1` gave S aureus helic 17 and Sa growth inh 7.5*.
COc1cc(/C=N/NC(=O)c2cc(-c3cccn3C)n[nH]2)cc(OC)c1OC was read as S aureus helic 32 and Sa growth inh -0.2*.
